{"source": "PubChem BioAssay (EPA / NIEHS)", "note": "Calls of active or inactive are those of the source. The calls were made as follows: active = hit-call score of the fitted dose curve at least 0.9, where 1 is the maximum; inactive = score below 0.9."}
{"read-out": "Vascular endothelial growth factor receptor 2 (Homo sapiens) (UniProt P35968)", "test": "BSK_4H_VEGFRII: BioMAP Diversity Plus: 4H Assay for Vascular endothelial growth factor receptor 2 (VEGFR2) Biomarker Activity (AID 2283031)", "settings": "primary human endothelial cells (HUVEC); actives raise or lower the signal", "method": "BSK_4H is a cell-based, multiplexed-readout assay that uses umbilical vein endothelium, a human vascular primary cell, with measurements taken at 24 hours after chemical dosing in a 96-well plate.BSK_4H_VEGFRII is an assay component measured in the BSK_4H assay. It measures VEGFRII antibody related to regulation of gene expression using ELISA technology.Data from the assay component BSK_4H_VEGFRII was analyzed into 1 assay endpoint. This assay endpoint, BSK_4H_VEGFRII, was analyzed with bidirectional fitting relative to DMSO as the negative control and baseline of activity. Using a type of binding reporter, gain or loss-of-signal activity can be used to understand changes in the signaling as they relate to the gene KDR. Furthermore, this assay endpoint can be referred to as a primary readout, because this assay has produced multiple assay endpoints where this one serves a signaling function. To generalize the intended target to other relatable targets, this assay endpoint is annotated to the kinase intended target family, where the subfamily is receptor tyrosine kinase.\nThe levels of cell surface (or secreted, indicated by the prefix \"s\") biomarker endpoints were measured by ELISA. Overt cytotoxicity to cells in confluent adherent cultures (all systems other than the BT system) was assessed by measuring total protein levels using sulforhodamine B (SRB) staining in parallel cultures at the time of biomarker measurements, indicated as SRB endpoints. For proliferation assays for adherent cell types, individual cell types are cultured at sub-confluence and relative cell numbers quantified by SRB staining at time points optimized for each system (48 h: 3C and CASM3C systems; 72 h: BT and HDF3CGF systems; 96 h: SAg system). SRB was performed by staining cells with 0.1% SRB after fixation with 10% TCA and reading wells at 560 nm.Viability and proliferation of PBMC (T cells) was quantified by Alamar Blue reduction for the SAg and BT systems. For PBMC viability (referred to as PBMC Cytotoxicity within the assay endpoint names), cells were plated (75,000/well in a 96-well plate) and then chemical samples added for 1 h before addition of activators, SEB and TSST-1 (20 ng/mL final concentration each). Cells were incubated for 90 h. Then, Alamar Blue (20 uL/well) (Invitrogen, Cat DAL1100) was added for 6 h, and the plates were read with a fluorescence microplate reader at 546/580 nm (excitation/emission). For PBMC proliferation, cells were plated and activated as above but incubated for only 16 h prior to addition of Alamar Blue. Plates were read after 6 h."}
{"smiles": "CCCOC(=O)NCCCN(C)C", "outcome": "inactive"}
{"smiles": "CCN(CC)C(=O)c1cccc(C)c1", "outcome": "inactive"}
{"smiles": "CCCCOC(=O)[C@@H](C)Oc1ccc(Oc2ccc(C(F)(F)F)cn2)cc1", "outcome": "inactive"}
{"smiles": "S=C(S)NCCNC(=S)S.[Mn+2].[S-]C([S-])=NCCN=C([S-])[S-].[Zn+2]", "outcome": "inactive"}
{"smiles": "COC(=O)c1ccc(CNS(C)(=O)=O)cc1S(=O)(=O)NC(=O)Nc1nc(OC)cc(OC)n1", "outcome": "inactive"}
{"smiles": "CCOC(=O)C(C)Oc1ccc(Oc2nc3ccc(Cl)cc3o2)cc1", "note": "(stereo not given)", "outcome": "inactive"}
{"smiles": "CC(C)(c1ccc(O)cc1)c1ccc(O)cc1", "outcome": "inactive"}
{"smiles": "O=C(Nc1ccc([N+](=O)[O-])cc1Cl)c1cc(Cl)ccc1O", "outcome": "inactive"}
{"smiles": "O=C(O)C1(C(=O)Nc2ccc(Cl)cc2Cl)CC1", "outcome": "inactive"}
{"smiles": "CCCN(CCC)C(=O)SCC", "outcome": "inactive"}
{"smiles": "CCCN(CCC)c1c([N+](=O)[O-])cc(C(F)(F)F)c(N)c1[N+](=O)[O-]", "AC50": "32.3 µM (active)"}
{"smiles": "C[C@]12CC[C@@H]3c4ccc(O)cc4C[C@@H](CCCCCCCCCS(=O)CCCC(F)(F)C(F)(F)F)[C@H]3[C@@H]1CC[C@@H]2O", "note": "(stereo not given in full)", "outcome": "inactive"}
{"smiles": "O=C(c1ccc(O)cc1O)c1ccc(O)cc1O", "outcome": "inactive"}
{"smiles": "N[C@@H](Cc1cc(I)c(Oc2ccc(O)c(I)c2)c(I)c1)C(=O)O", "outcome": "inactive"}
{"smiles": "C=CCOC(Cn1ccnc1)c1ccc(Cl)cc1Cl", "note": "(stereo not given)", "outcome": "inactive"}
{"smiles": "CSC(=O)c1cccc2nnsc12", "outcome": "inactive"}
{"smiles": "O=C(c1ccccc1)C1CCCCC1", "outcome": "inactive"}
{"smiles": "CCOC(=O)C(C)Oc1ccc(Oc2cnc3cc(Cl)ccc3n2)cc1", "note": "(stereo not given)", "outcome": "inactive"}
{"smiles": "CCC(C)OC(=O)N1CCCCC1CCO", "note": "(stereo not given)", "outcome": "inactive"}
{"smiles": "COC(=O)c1ccccc1S(=O)(=O)NC(=O)Nc1nc(OC(F)F)cc(OC(F)F)n1", "outcome": "inactive"}
{"smiles": "CCOC(=O)[C@H](C)Oc1ccc(Oc2nc3ccc(Cl)cc3o2)cc1", "outcome": "inactive"}
{"smiles": "CCCOC(=O)c1ccc(C(=O)OCCC)nc1", "outcome": "inactive"}
{"smiles": "CC(C)(C)[C@@H](O)[C@@H](Cc1ccc(Cl)cc1)n1cncn1", "outcome": "inactive"}
{"smiles": "CC(C)CCCCCCc1ccc(O)cc1", "AC50": "5.29 µM (active)"}
{"smiles": "CCOC(=O)COc1cc(-n2ncc(C(F)(F)F)c(C)c2=O)c(F)cc1Cl", "outcome": "inactive"}
{"smiles": "COC(=O)c1c(Cl)nn(C)c1S(=O)(=O)NC(=O)Nc1nc(OC)cc(OC)n1", "outcome": "inactive"}
{"smiles": "CCCCC(CC)COC(=O)c1ccccc1C(=O)O", "note": "(stereo not given)", "outcome": "inactive"}
{"smiles": "CCOC(=O)NCCOc1ccc(Oc2ccccc2)cc1", "outcome": "inactive"}
{"smiles": "CC1(C)C(C=C(Cl)Cl)C1C(=O)OCc1cccc(Oc2ccccc2)c1", "note": "(stereo not given)", "outcome": "inactive"}
{"smiles": "CN(C)C(=O)Nc1ccc(Cl)c(Cl)c1", "outcome": "inactive"}
{"smiles": "C[C@]12C[C@H](O)[C@H]3[C@@H](CCC4=CC(=O)CC[C@@]43C)[C@@H]1CC[C@@H]2C(=O)CO", "outcome": "inactive"}
{"smiles": "CCNc1nc(N)nc(Cl)n1", "outcome": "inactive"}
{"smiles": "CCCCC(CC)CN1C(=O)C2C3C=CC(C3)C2C1=O", "note": "(stereo not given)", "outcome": "inactive"}
{"smiles": "COC(=O)c1ccc(I)cc1S(=O)(=O)NC(=O)Nc1nc(C)nc(OC)n1", "outcome": "inactive"}
{"smiles": "c1ccc(Nc2ccccc2)cc1", "outcome": "inactive"}
{"smiles": "C#CCOC(=O)[C@@H](C)Oc1ccc(Oc2ncc(Cl)cc2F)cc1", "outcome": "inactive"}
{"smiles": "CCCCCOC(=O)COc1cc(N2C(=O)C3=C(CCCC3)C2=O)c(F)cc1Cl", "outcome": "inactive"}
{"smiles": "CCCCOCCOCCOCc1cc2c(cc1CCC)OCO2", "outcome": "inactive"}
{"smiles": "COC(=O)c1ccccc1C(=O)O", "outcome": "inactive"}
{"smiles": "CCSC(=O)N(CC(C)C)CC(C)C", "outcome": "inactive"}
